# Results: the supplement of paper PMC6555819
# Assays:
# Experiment in all cases: PBM binding z-score (relative to random genomic background probes); higher = stronger binding; sequences stand for … in GC…GCGATTGACAGCGTAGAATGAAGG
# [1] = test system: FXR:RXRa (NR concentration 270 nM, RXRa partner concentration 90 nM)
# Method in brief: (§1)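 Antibodies against each partner of ligand-free nuclear receptor dimers (one per run) detected binding on custom Agilent 4×180K protein-binding microarrays after 1 h incubation. The double-stranded probes had 34-nt variable regions carrying direct-repeat seeds, single-nucleotide variants, half-site ablations and random human genomic background sequences. Binding z-scores, from regression-normalized fluorescence, use the random background probes as reference.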
# [2] = test system: LXRa:RXRa (NR concentration 270 nM, RXRa partner concentration 90 nM)
# Method in brief: as §1
# [3] = test system: LXRa homodimer (NR concentration 270 nM)
# Method in brief: as §1
# [4] = test system: LXRb:RXRa (NR concentration 270 nM, RXRa partner concentration 90 nM)
# Method in brief: as §1
# [5] = test system: LXRb homodimer (NR concentration 270 nM)
# Method in brief: as §1
# [6] = test system: PPARa:RXRa (NR concentration 270 nM, RXRa partner concentration 90 nM)
# Method in brief: as §1
# [7] = test system: PPARg:RXRa (NR concentration 180 nM, RXRa partner concentration 90 nM)
# Method in brief: as §1
# [8] = test system: PPARg:RXRa 270nM:90nM, anti-RXR (NR concentration 270 nM, RXRa partner concentration 90 nM)
# Method in brief: as §1
# [9] = test system: PPARg:RXRa 30nM:10nM, anti-RXR (NR concentration 30 nM, RXRa partner concentration 10 nM)
# Method in brief: as §1
# [10] = test system: PPARg:RXRa 90nM:30nM, anti-RXR (NR concentration 90 nM, RXRa partner concentration 30 nM)
# Method in brief: as §1
# [11] = test system: PPARg:RXRa DBDmut IVT, anti-RXR (DBD mutation: RXRa K156A/R161A, NR concentration 270 nM, RXRa partner concentration 90 nM)
# Method in brief: as §1
# [12] = test system: PPARg:RXRa IVT, anti-PPARg (NR concentration 270 nM, RXRa partner concentration 90 nM)
# Method in brief: as §1
# [13] = test system: PPARg DBDmut IVT, anti-PPARg (DBD mutation: PPARg1 K132A/R137A, NR concentration 270 nM)
# Method in brief: as §1
# [14] = test system: PPARg homodimer (NR concentration 180 nM)
# Method in brief: as §1
# [15] = test system: PXR:RXRa (NR concentration 270 nM, RXRa partner concentration 90 nM)
# Method in brief: as §1
# [16] = test system: PXR homodimer (NR concentration 270 nM)
# Method in brief: as §1
# [17] = test system: RARa:RXR (NR concentration 270 nM, RXRa partner concentration 90 nM)
# Method in brief: as §1
# [18] = test system: RARa homodimer (NR concentration 270 nM)
# Method in brief: as §1
# [19] = test system: RARb:RXRa (NR concentration 270 nM, RXRa partner concentration 90 nM)
# Method in brief: as §1
Sequence,PBM binding z-score [1],PBM binding z-score [2],PBM binding z-score [3],PBM binding z-score [4],PBM binding z-score [5],PBM binding z-score [6],PBM binding z-score [7],PBM binding z-score [8],PBM binding z-score [9],PBM binding z-score [10],PBM binding z-score [11],PBM binding z-score [12],PBM binding z-score [13],PBM binding z-score [14],PBM binding z-score [15],PBM binding z-score [16],PBM binding z-score [17],PBM binding z-score [18],PBM binding z-score [19]
ATATGGAGGTTAGGGTCATTCAGAAAGTAGGGAA,5.28,4.25,1.34,4.8,2.02,5.63,5.01,4.47,1.89,3.76,2.21,3.8,1.73,2.92,4.32,2.35,4.55,2.05,3.93
CGAGCTAGGTCAAAGGACAGTGAAAGGCGACGTA,4.09,2.67,-0.157,1.53,-0.726,3.86,5.44,6.04,3.68,5.95,3.53,3.85,-0.971,1.2,1.01,-0.591,2.39,-0.312,4.04
CGAACTAGATCAAAGGACAGTGAAAGGCGACGTA,-0.658,-0.667,-0.396,-0.5,-0.637,1.77,3.32,4.89,2.76,4.58,1.68,1.44,-0.617,0.388,-0.456,-0.201,-0.579,0.383,0.915
ATATGTAGGTTAGGGCCATTCAGAAAGTAGGGAA,0.671,0.708,0.2,0.722,0.503,2.71,3.6,3.2,1.06,2.58,6.52,5.91,1.97,1.54,0.501,0.512,0.535,0.865,1.35
ATATGTAGGTTAGGGTCATTCACAAAGTAGGGAA,4.56,4.43,1.56,4.7,1.64,5.7,7.65,6.7,3.97,6.22,6.56,6.82,1.75,2.3,4.57,2.17,4.83,2.07,3.49
CGAACTAGGTCAAAGGACTGTGAAAGGCGACGTA,3.86,2.36,-0.238,1.58,-0.452,4.89,9.38,7.84,7.28,8.69,8.23,8,0.977,1.41,0.827,-0.596,1.86,-0.095,3.58
CGAAGTAGGTCACCAGGACAGTGAAGAGGTTGGA,3.65,2.69,0.0752,2.07,-0.257,5.34,8.79,7.35,4.81,7.02,8.22,8.92,0.944,1.76,1.71,0.236,2.78,0.426,3.99
ATATGTAGGTTAGGGTCATCCAGAAAGTAGGGAA,5.11,4.21,1.16,4.31,1.44,5.62,8.03,6.66,4.94,6.67,6.49,6.96,3.77,6.33,4.46,1.88,5.12,2.64,3.55
ATATGTAGGTTTGGGTCATTCAGAAAGTAGGGAA,1.74,1.71,0.946,2.49,1.68,3.1,2.34,2.64,1.4,2.29,2.79,3.08,1.3,2.99,2.17,1.25,2.47,2.33,2.07
CGAACTAGGTCACCAGGAAAGTGAAGAGGTTGGA,3.52,2.48,-0.13,1.69,-0.3,5.05,8.48,7.2,5.35,6.86,8.65,8.74,0.796,2.05,1.48,-0.0939,2.37,0.814,4.29
ATATGTAGGTTAGGGTAATTCAGAAAGTAGGGAA,1.61,1.22,0.994,1.87,1.03,3.31,4.75,3.91,2.13,3.13,6.57,6.48,2.48,2.03,0.958,1.34,1.34,1.87,1.33
AAATGTAGGTTAGGGTCATTCAGAAAGTAGGGAA,5.35,4.2,1.68,4.67,1.5,5.81,8.25,6.63,5.16,6.92,7.33,7.35,1.95,3.74,4.47,2.29,4.78,1.99,3.64
ATAGGTAGGTTAGGGTCATTCAGAAAGTAGGGAA,5.28,4.39,2.09,4.8,2.83,5.26,5.56,4.89,2.63,4.2,3.34,4.16,1.6,3.27,5.14,3.11,5.48,3.2,4
CGAACTAGGGCACCAGGACAGTGAAGAGGTTGGA,-0.211,-0.347,-0.377,-0.672,-1.24,2.31,4.04,3.54,1.13,2.7,7.2,6.94,-0.192,0.184,-0.709,-0.309,-0.404,-1.02,1.42
CGACCTAGGTCACCAGGACAGTGAAGAGGTTGGA,4.89,2.91,-0.161,2.09,-0.881,4.22,5.25,4.5,1.21,3.13,4.19,4.65,-0.593,1.87,1.62,-0.328,2.95,-0.595,4.37
CGAACTACGTCAAAGGACAGTGAAAGGCGACGTA,-0.5,-0.431,-0.3,-0.675,-0.597,0.0872,1.15,1.53,0.179,1.25,-0.332,-0.152,-0.567,-0.204,-0.445,-0.202,-0.353,-0.431,1.14
CTAACTAGGTCACCAGGACAGTGAAGAGGTTGGA,4.07,2.77,0.482,1.74,0.0977,5.34,9.24,7.69,5.34,7.49,8.89,9.08,-0.261,1.88,1.42,0.375,2.8,0.69,4.28
ATATGTAGGTTAGGGTCATTCATAAAGTAGGGAA,5.45,4.03,1.6,4.64,1.55,5.93,8.24,6.58,4.58,6.47,6.2,7.14,4.07,4.85,4.73,2.83,4.99,2.19,3.63
CGAACTAGGTCGAAGGACAGTGAAAGGCGACGTA,-0.0707,-0.21,-0.395,-0.3,-1.11,2.52,5.13,5.69,2.98,5.61,4.92,5.17,-0.201,0.0184,-0.467,-0.851,-0.0163,-0.8,1.18
ATACGTAGGTTAGGGTCATTCAGAAAGTAGGGAA,4.93,3.99,1.16,4.2,1.26,4.88,2.96,3.41,1.32,2.77,0.761,2.44,0.669,3.09,4.27,1.89,4.85,1.86,3.39
ATATGTAGGTTAGGGTCATTCAAAAAGTAGGGAA,4.97,4.06,1.57,4.59,1.42,5.83,7.96,7.02,4.85,6.73,6.37,6.88,2.24,2.6,4.47,2.2,5.13,2.37,3.59
CGAACTAGGTCAAAGGACAGTGAAAGGCGACGTA,4.11,2.54,0.0195,1.9,-0.588,5.72,10.1,8.6,8.13,9.66,7.94,8.4,3.54,2.15,1.21,-0.123,2.12,-0.0827,3.99
CGAACTAGGTCAAAGGACAGTAAAAGGCGACGTA,4.06,2.48,0.208,2.04,-0.428,5.67,9.93,8.18,7.65,8.57,8.07,8.42,0.249,1.7,1.14,0.0773,2.09,0.769,4.06
CGAATTAGGTCACCAGGACAGTGAAGAGGTTGGA,4.43,2.73,0.379,2.04,-0.0787,5.25,8.25,6.75,4.82,6.53,8.17,8.71,2.04,2.36,1.78,0.578,2.92,0.711,4.52
CGAACTAGGACACCAGGACAGTGAAGAGGTTGGA,-0.0401,-0.43,-0.083,-0.854,-0.923,0.865,2.08,1.33,0.527,0.812,6.02,5.32,-0.0745,0.381,-0.661,-0.233,-0.0962,0.279,0.552
CGAACTAGCTCAAAGGACAGTGAAAGGCGACGTA,-0.37,-0.67,-0.493,-0.766,-0.633,0.188,1.06,2.13,0.533,1.99,-0.134,-0.285,-0.415,0.163,-0.639,-0.457,-0.276,0.225,0.694
ATATGTAGGATAGGGTCATTCAGAAAGTAGGGAA,3.78,3.12,0.63,3.55,1.08,4.62,4.04,3.78,1.71,3.29,2.75,3.63,1.68,2.36,3.47,1.46,4.19,1.52,2.69
CGAACTAGGTCAAAGGACAGAGAAAGGCGACGTA,4.22,2.87,-0.0116,1.9,-0.178,5.58,10.3,8.77,8.15,9.91,8.13,8.31,4.05,1.87,1.26,-0.306,2.31,0.114,3.88
ATATGTAGGTTAGGGTCATGCAGAAAGTAGGGAA,4.77,4.14,0.926,4.29,1.21,5.74,7.7,6.66,4.91,6.3,6.6,6.52,2.44,2.6,4.26,1.01,5.05,1.83,3.66
CGAACTAGGTCACCAGGACAGTGTAGAGGTTGGA,4.04,2.35,-0.0613,1.77,-0.589,5.08,8.54,6.85,4.68,6.46,8.42,8.73,1.75,2.71,1.58,-0.179,2.54,0.514,4.1
